# Results as given in PubChem BioAssay (NCATS).
# Records with an inconclusive call do not appear. Calls of active or inactive are those of the source. Calls come from the whole dose curve; as a rule, active = well fitted cell-killing curve with a large enough effect; inconclusive = small, poorly fitted or top-dose-only effect, or effect the other way; inactive = flat fitted curve, though single readings scatter.
# System: C33A
# Assay: Primary qHTS to identify gynecologic anti-cancer compounds using libraries of approved drugs and bioactive compounds (AID 1345084); note: nearly all actives have a fitted effect of over 55% in size
# Details: Gynecologic cancer cell panel viability, ATPlite luminescence, 48 h; series mostly up to 57.5 µM; activity change, negative = cytotoxicity: at the top concentration
# How it was run: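 Five-point cytotoxicity, 48 h drug exposure at 37 C, 5% CO2, on cells seeded 16 h beforehand. ATP content read by ATPlite luminescence.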
# % is set by controls: 0 for no effect and ±100 for the full control effect.
row,SMILES,"activity change, negative = cytotoxicity"
1,CNc1nc(NCc2ccc(NS(C)(=O)=O)cc2Cl)cc(-c2ccccn2)n1,-20.9% (inactive)
2,N#CC(CCCN1CCN(/N=C/c2cccnc2)CC1)(c1ccccc1)c1ccccc1,0.642% (inactive)
3,CCc1cc2c(cc1CC)CC(NCC(O)c1ccc(O)c3[nH]c(=O)ccc13)C2 (stereo unspecified),0.285% (inactive)
4,CC(=O)OC1C(OC(=O)c2ccccc2)C2C(=C(C)CCC2(C)C)C23CCC(C)(C2)C(=O)CC13 (stereo unspecified),-24.7% [at 25.3 µM] (inactive)
5,COC(=O)c1cc(Br)cnc1N1CCC(NC2CCCCC2)C(O)C1 (stereo unspecified),4.32% (inactive)
6,Cc1ccc(C2(C(=O)N3CCC(n4nc(-c5ccccc5)oc4=O)CC3)CC2)cc1,-7.43% (inactive)
7,Cc1c(C2=CCN(C(=O)N(C)C(C)C)CC2)nnn1-c1cccnc1F,3.02% (inactive)
8,NC(N)=NC(=O)c1cnn(-c2cccc3ncccc23)c1C1CC1,-21.1% (inactive)
9,CC1(C)OC[C@H](NC(=O)Nc2ccc(Br)cc2Br)[C@H](c2ccccc2)O1,-1.93% (inactive)
10,O=C(Nc1ccccc1)c1ccc(Nc2nnc(-c3ccc(O)cc3)c3ccccc23)cc1,-3.52% (inactive)
11,CCCc1ccc(OCC(=O)N(Cc2nc(-c3cccnc3)no2)C(C)C)cc1,-25.5% (inactive)
12,C/C(=C/C=C\C=C\Cc1cnco1)[C@@H](O)C(C)(C)C(N)=O,-16.9% (inactive)
13,CCC(C)CNCC(=O)N1CCC2SC=CC2C1COc1cccc(C)c1 (stereo unspecified),-6.44% (inactive)
14,CNC(=O)c1cc(Oc2ccc(NC(=O)c3cccc(C(F)(F)F)c3)cc2)ccn1,-23.6% (inactive)
15,CC(F)(F)CN1CCOc2c(nn(-c3ccccc3Cl)c2-c2ccc(Cl)cc2)C1=O,17.7% (inactive)
16,COc1cc(CN(CCN)C(=O)c2cccs2)ccc1OCc1ccccc1,-2.75% (inactive)
